Assay outcomes from PubChem BioAssay.
Many of the other results were omitted from the sample, so hits are more common in it than they were.
MgrA-DNA mod: alters Staphylococcus aureus MgrA binding to DNA; fluorescence polarization; AID 602314; 84,000 tested, 0.13% active; inhibition, % (test concentration not listed); in the data active = inhibition above about 30%, passing the limit was not always enough;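 also: 0% = protein plus DNA without compound and 100% = DNA alone without protein; higher means less MgrA bound to DNA so lower polarization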
* hit, by the source's call; + = active, no number.

SMILES	MgrA-DNA mod
CCOC(=O)Cc1cc(C)[nH]c1C(=O)OCC	-1
CCOC(=O)CCc1n[nH]c(=O)[nH]c1=O	2
O=C(NCCSCc1ccco1)Nc1cc(Cl)cc(Cl)c1	0
COc1ccc(NC(=O)/C(C#N)=C/C=C/c2ccco2)cc1	2
Cc1cc(-c2ccccc2N)nc2ccccc12	-4
C1=Nc2ccccc2-c2nnc(SCc3ccccc3)nc2O1	6
Cc1nc2ccccn2c1-c1ccnn1C(=O)c1ccc(Cl)cc1	1
COc1cccc(NC(=S)Nc2ccc(N(C)C)cc2)c1	-2
O=C(O)C1Nc2ccccc2C2C=CCC12 (stereo not given)	45
O=C1NC(=O)N(C2CCCCC2)C(=O)/C1=C\C=C\c1ccco1	5
NC(Cc1c[nH]c2ccccc12)C(=O)O (stereo not given)	0
CC(C)C1Nc2ccc(C(=O)O)cc2C2C=CCC21 (stereo not given)	21
O=C(O)c1ccccc1Cc1nc2cc(C(F)(F)F)ccc2c(=O)[nH]1	4
CC1CC(=O)C2=C(C1)Nc1ccccc1NC2c1ccccc1 (stereo not given)	-3
c1coc(-c2nc3ccccc3nc2-c2ccco2)c1	22
CCOC(=O)COc1c(Cl)cc(/C=C2/N=C(c3ccco3)OC2=O)cc1OCC	3
COc1cccc(N2C(=O)/C(=C/C=C/c3ccco3)C(=O)NC2=S)c1	86*
CC(C)C(C(=O)OCC(=O)c1ccc(Br)cc1)N1C(=O)C2C3C=CC(C3)C2C1=O (stereo not given)	-2
Cc1ccc2oc(-c3ccc(NC(=O)C(F)(F)F)cc3)nc2c1	0
COc1ccc(Cl)cc1N1C(=O)COCC1=O	2
COC(=O)c1ccsc1N	71*
CC(Sc1nnnn1-c1ccccc1)C(=O)O (stereo not given)	-3
O=C(Cn1cncn1)c1ccc(Br)cc1Br	0
NC(=O)CC(c1ccccc1)c1ccc2c(c1)OCO2 (stereo not given)	-5
Cn1c(SCc2cc(=O)n3ccsc3n2)nnc1C1CC1	2
SMILES	MgrA-DNA mod
COc1ccc(CNCCCn2ccnc2)c(OC)c1	4
O=C(Nc1ccc2nc3c(=O)[nH]c(=O)[nH]c3nc2c1)C(F)(F)F	57*
CCOC(=O)CN1CSC2=C(C#N)C(c3ccc(Cl)cc3)CC(=O)N2C1 (stereo not given)	1
O=C(Nc1ccccc1Cl)c1ccc2c(c1)C(=O)N(Cc1ccco1)C2=O	9
Cc1ccc2c(c1)c(C)cc(=O)n2CCC(=O)O	14
CCc1ccc2[nH]c(=O)c(C(c3nnnn3C(C)(C)C)N3CCCCC3)cc2c1 (stereo not given)	4
CC(=O)NN1C(=O)c2cccc3c(N(C)C)ccc(c23)C1=O	61*
O=S(=O)(c1ccccc1)c1ccc(N2CCCCC2)cc1	2
COC(=O)C1=C(C)N2[C@@H](C=C1)[C@@](C#N)(C(N)=O)[C@@H](c1ccccc1)[C@@H]2C(=O)OC	60*
CCc1ccc2c(c1)c1nnc(SCC(=O)c3ccc(OC)cc3)nc1n2C	-1
COc1ccc(Cl)cc1C(=O)CSc1cc(C)c2ccccc2n1	-1
O=C(O)c1cc(N2N=C(C(F)(F)F)/C(=C/c3ccc(-c4ccccc4)o3)C2=O)ccc1Cl	58*
CC1=NN(c2ccc(Cl)c(C(=O)O)c2)C(=O)/C1=C\c1ccc(-c2ccccc2C(=O)O)o1	3
Cc1cccc(NC(=S)N(CCN(C)C)Cc2cc3cc4c(cc3[nH]c2=O)OCO4)c1	-4
O=C(Nc1ccc2nsnc2c1)c1ccccc1N1CCOCC1	-1
N#Cc1nc(-c2cccs2)oc1N1CCCC1	1
Cc1ccc(-c2nn(-c3ccccc3)cc2/C=C2\SC(=S)N(CCCC(=O)O)C2=O)cc1	99*
O=C1c2cccc3c(N4CCNCC4)ccc(c23)C(=O)N1c1ccc(Cl)cc1	60*
CN1C(=O)CN(C2CCCCC2)C(=O)c2ccccc21	2
O=C(N/N=C/c1cc(Br)ccc1O)N/N=C/c1cc(Br)ccc1O	0
O=C(/C=C/c1ccco1)/C=C/c1ccco1	98*
O=C(/C=C/c1ccccc1)/C=C/c1ccco1	33
c1cc2c(cc1CNc1ccc(N3CCCC3)cc1)OCO2	18
CC(C)C(CC(=O)O)NS(=O)(=O)c1ccc(F)cc1 (stereo not given)	-2
C=CCN1C(=O)S/C(=C/c2cn(CC(=O)O)c3ccccc23)C1=O	-1
SMILES	MgrA-DNA mod
CCOC(=O)CCc1c(CC(=O)OCC)c[nH]c1/C=N/O	61*
O=C(O)C(CS(=O)(=O)Cc1ccccc1)N1Cc2ccccc2C1=O (stereo not given)	1
CCOC(=O)c1c(C)oc(=O)c(Br)c1C	1
CCOC(=O)c1cnn(C(=O)c2c(C)nc3ccccn23)c1N	-1
Cc1csc(=Nc2ccccc2)n1-c1ccccc1	-2
O=C1C=C(N2CCOCC2)C(=O)c2ccccc21	0
Cc1ccc(-c2nn(-c3ccccc3)cc2/C=C2\SC(=S)NC2=O)cc1	4
Cc1ccc(OC(=O)c2cccs2)c(Br)c1	-2
O=S(=O)(c1ccc2c(c1)OCCO2)N1CCCCC1c1cccnc1 (stereo not given)	58*
COC(=O)c1sccc1O	0
COC(=O)c1ccccc1NC(=O)CSc1nc2ccc(OC)cc2[nH]1	-3
O=C1C=CC(=O)C(Sc2nnnn2-c2ccccc2)=C1	75*
O=S(=O)(c1ccc2nsnc2c1)N1CCCCC1c1cccnc1 (stereo not given)	-2
Nc1cccc2c1C(=O)c1ccccc1-2	53*
COc1cccc2c1C(=O)c1c(O)c3c(c(O)c1C2=O)C[C@@](O)(C(C)=O)C[C@@H]3OC1CC(N)C(O)C(C)O1 (stereo not given in full)	+
COc1ccc(N=Cc2ccc3ncccc3c2)cc1N	36
Cc1[nH]c2ccc(C(=O)O)cc2c1CC(=O)O	6
CCOc1cccc(=O)c2c(C)n(-c3ccc(OC)cc3)c(C)c12	2
Cc1ccnc(NC(=O)c2ccc3c(c2)C(=O)N(Cc2ccco2)C3=O)c1	30*
CC1CCc2c(sc(NC(=O)CSc3nncn3C)c2C#N)C1 (stereo not given)	-2
O=C(OCC1CC1)c1cnc(N2CCCCC2)nc1C(F)(F)F	0
COc1cc(/C=C2\CCc3ccccc3C2=O)cc(OC)c1OC	-2
CCSc1ccc2c3c(cccc13)C(=O)N(NCCO)C2=O	4
Cc1nc2ccccc2nc1CSc1nc2sc3c(c2c(=O)n1C)CCC(C)C3 (stereo not given)	-1
COc1cccc2c1C(=O)c1c(O)c3c(c(O)c1C2=O)C[C@@](O)(C(=O)CO)C[C@@H]3O[C@H]1C[C@H](N)[C@H](O)[C@H](C)O1	+
SMILES	MgrA-DNA mod
CCOc1cc(/C=C2/C(=O)ON=C2C)cc(Cl)c1OCc1ccc(F)cc1	54*
O=C(c1ccco1)N1CCCN(C(=O)c2ccco2)CC1	1
CC(=O)OCC1OC(OC(C)=O)C(O)C(OC(C)=O)C1OC(C)=O (stereo not given)	0
CCOC(=O)c1ccc2c(c1)C1C=CCC1C(c1ccc(Cl)cc1Cl)N2 (stereo not given)	-3
O=C1N[C@H](Cc2ccccc2)C(=O)N2CCC[C@@H]12	-5
CC(C)Sc1nc(N2CCOCC2)c2c(c1C#N)CC(C)(C)OC2	2
CCOc1ccc(N/C=C/C(=O)c2ccco2)cc1	2
